Screening results from PubChem BioAssay.
In the library only some 1.8% were active in any assay of this set; here they are far more common.
TrxR1 substrate: is turned over as a substrate by rat TrxR1 | purified TrxR1 substrate turnover, NADPH consumption readout | AID 588456 | Potency, µM (doses to about 114 µM), for inactives: at the highest dose activity change, negative = substrate turnover | 0.01% of 390,000 active | O89049; further: on the % scale 0 is the no-effect control and ±100 the full control effect; nearly all actives have a fitted effect of over 50% in size
Target sequence (O89049 whole entry, looked up): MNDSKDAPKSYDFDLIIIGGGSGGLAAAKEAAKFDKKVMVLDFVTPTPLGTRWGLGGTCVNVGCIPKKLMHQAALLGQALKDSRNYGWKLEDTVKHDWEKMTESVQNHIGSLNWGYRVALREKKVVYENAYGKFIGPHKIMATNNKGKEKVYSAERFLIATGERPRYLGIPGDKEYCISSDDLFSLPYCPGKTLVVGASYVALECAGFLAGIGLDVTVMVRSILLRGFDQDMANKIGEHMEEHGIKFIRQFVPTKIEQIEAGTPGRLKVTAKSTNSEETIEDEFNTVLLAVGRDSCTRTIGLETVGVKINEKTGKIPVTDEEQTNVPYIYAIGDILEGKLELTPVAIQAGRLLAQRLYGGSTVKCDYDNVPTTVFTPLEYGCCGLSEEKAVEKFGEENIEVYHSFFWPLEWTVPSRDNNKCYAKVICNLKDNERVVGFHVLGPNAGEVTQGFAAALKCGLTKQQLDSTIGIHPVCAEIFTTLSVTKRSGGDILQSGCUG
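Rat TrxR1, dispensed at 90 nM, was prereduced with 400 uM NADPH (final) for 5 min at ~22 deg C, then incubated with compound 15 min before 400 uM selenite. A first-read NADPH fluorescence drop versus no-compound background flagged substrates.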
rTrxR1 inhibitor: blocks rat thioredoxin reductase 1. O89049. AID 588453. recombinant rTrxR1, NADPH fluorescence consumption, selenite substrate. Potency, µM (series often up to 114 µM), without a hit: at the top dose activity change, negative = inhibition, most hits filed as inhibitors. 1% of 390,000 active; further: on the % scale 0 is the no-effect control and ±100 the full control effect; nearly all actives have a fitted effect of over 65% in size
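Rat TrxR1 (90 nM in the dispensed reagent) was pre-reduced with 400 uM NADPH for 5 min at room temperature, then incubated with compound for 15 min. After 400 uM selenite was added, NADPH fluorescence (Ex 340/Em 450 nm) was followed for 8 min.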
Vif-A3G inh: blocks the Vif interaction with human APOBEC3G; Q9HC16; Potency, µM (doses to about 46.1 µM), inactives show at the highest dose activity, negative = active, usual class: inhibitors; HeLa A3G-eYFP + Vif (tagged APOBEC3G with the HIV-1 protein that degrades it), YFP fluorescence, overnight; AID 602310; 0.076% of 410,000 active; further: on the % scale 0 is the no-effect control and ±100 the full control effect; nearly all actives have a fitted effect of over 60% in size
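Read-out is eYFP fluorescence (Ex 488/Em 500-530) from Vif-expressing HeLa A3G-eYFP cells; more signal means A3G escaped Vif-mediated degradation. Cells plated overnight, compound pinned in, incubated overnight at 37 deg C.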
Vif-APOBEC3F blk: inhibitors of Vif-A3F interaction. Potency, µM (top dose mostly 46.1 µM), without a hit: top-dose activity, negative = active. 0.2% of 390,000 active. HeLa A3F-eYFP + Vif (tagged APOBEC3F with the HIV-1 protein that degrades it), YFP fluorescence increase. AID 602313; further: % of control where 0% means no effect; nearly all actives have a fitted effect of over 65% in size
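Fluorescence increase (Ex 488/Em 500-530) after overnight compound treatment at 37 deg C flags inhibition of Vif-driven A3F-eYFP loss in stable HeLa A3F-eYFP/Vif cells seeded overnight beforehand.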
VDR inh: inhibitors of human vitamin D receptor; P11473; VDR-SRC2-3 peptide fluorescence polarization, 2 h; Potency, µM, for the others: max response, negative = inhibition, actives largely listed as inhibitors; 0.93% of 400,000 active; further: on the % scale 0 is the no-effect control and ±100 the full control effect
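Fluorescence polarization assay of small-molecule disruption of VDR binding to coregulator peptide SRC2-3. Compounds and controls pin-transferred, then read after 2 h incubation at ambient room temperature.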
* marks the source's active call; other numbers are inactive results; i = inactive; ? = inconclusive; . = no result shown; ! = not active in a repeat; [ ] = another dose, or the depositor's remark. The call rests on the fitted dose curve; in most records, active means well fitted curve in the direction sought with a large enough effect; inconclusive means small, poorly fitted or top-dose-only effect, or another doubt; inactive means no such curve, though single readings can be large; an effect the other way counts as inactive or inconclusive. Potency means the concentration at half of the fitted maximal effect.

SMILES	TrxR1 substrate	rTrxR1 inhibitor	Vif-A3G inh	Vif-APOBEC3F blk	VDR inh
CCN(CC)c1ccc(/C=C2\C=Cc3ccccc32)cc1	-5.7%	-11.7%	-4.1%	.	.
COc1ccc(CCNc2nc(-c3ccc(NC(C)=O)cc3)cs2)cc1OC	-5.8%[57.1 µM]	1.7%[57.1 µM]	-4.5%	6.7%	-5.8%
CCCCCCCCCCCCCCCC[n+]1ccc(CC(O)c2c(C)[nH]c3ccccc23)c2ccccc21 (centres undefined)	3.9%	-9.7%	6.2%	.	.
O=C1NC(=S)S/C1=C/c1ccc(N2CCOCC2)o1	-14.7%	12.6µM*	11.2µM*	i	?
CCCCN1C(=O)/C(=C/C=C2/CC(C)(C)CN2C)SC1=S	-7.6%	-0.6%	3.55µM*	?	-18.0%
COc1ccc(Cc2ccccc2C(=O)O)cc1	-3.9%[2.29 µM]	-7.0%[2.29 µM]	0.3%	-1.0%	9.8%
C=CCc1c(C)nc(-c2ccccc2)nc1Nc1ccccc1O	-9.4%	1.7%	?	22.4µM*	14.7%
O=C1C(=C(I)I)c2ccccc2-c2ccccc21	-29.3%[57.1 µM]	0.891µM*	-20.3%	10.4%	35.5µM*
CCCc1nn2c(=O)c(C(c3ccc(C)cc3)c3c(O)nc4sc(CCC)nn4c3=O)c(O)nc2s1	-0.6%	-29.4%	-1.4%	-4.7%	0.7%
O=Cc1ccnc2ccccc12	-4.0%	5.5%	1.5%	.	.
CSc1sc2ccccc2[n+]1CCCS(=O)(=O)[O-]	5.8%	33.0%	0.2%	-1.4%	35.5µM*
Nc1cc(=O)[nH]c2c1CCC2	9.2%[0.0914 µM]	14.3%	-0.4%	.	.
CC1CCN(C(=O)c2ccc(S(=O)(=O)Cc3cccc(F)c3)c([N+](=O)[O-])c2)CC1	2.9%	?	-4.8%	-3.9%	?
Cc1occc1C(=O)Nc1cccc([N+](=O)[O-])c1	-6.4%	-10.3%	-4.2%	-3.6%	22.4µM*
O=C(NCC(c1cccs1)S(=O)(=O)c1cccs1)c1ccc(Cl)cc1 (centres undefined)	-1.7%[57.1 µM]	-3.0%[57.1 µM]	-1.8%	0.7%	9.3%
O=C(COC(=O)Cc1n[nH]c(=O)c2ccccc12)Nc1ccc(Cl)cc1F	8.0%	32.2%	2.1%	10.2%	-13.9%
O=C(Nc1ccccc1N1CCCC1)c1ccc([N+](=O)[O-])o1	-13.5%	?	-28.5%	-11.1%	32.3%
COC(=O)c1ccc(/C=C/C(=O)c2cccc(OC)c2)cc1	-1.7%	?	5.0%	12.8%	22.4µM*
COc1ccc(NC(=O)c2ccc(-c3ccc(C)c4ccccc34)o2)cc1	-0.7%	-23.6%	-1.1%	0.6%	-0.2%
NC(=O)CSc1nc2scc(-c3ccco3)c2c(=O)n1-c1ccccc1	-1.5%[57.1 µM]	8.91µM*	-7.4%	-0.1%	79.4µM*
CN(Cc1ccccc1)C(=O)c1ccc2c(c1)OCO2	-2.0%	-0.1%	-0.8%	2.8%	-15.2%
CCOc1ccc2c(c1)C(C)=CC(C)(C)N2	91.0%	7.7%	-1.2%	9.7%	44.7µM*!
CCOC(=O)C1=C(c2ccc(OC)cc2)OC(N)=C(C#N)C1c1cccnc1 (centres undefined)	-7.1%	79.4µM*	-2.2%	-2.2%	?
Cc1ccc2c(c1)C(=O)C(=O)N2CCOc1ccccc1	2.3%	16.4%	-17.9%	-6.2%	79.4µM*
CN(C)C(=O)c1ccc(-c2nc(NCc3ccccc3)c3ccccc3n2)cc1	.	.	.	.	-4.8%
SMILES	TrxR1 substrate	rTrxR1 inhibitor	Vif-A3G inh	Vif-APOBEC3F blk	VDR inh
COc1cccc(/C=C2/C(=O)NN(c3ccc(C)c(C)c3)C2=O)c1	2.2%	?	-6.2%	-27.8%	79.4µM*
CCCCCCCCOc1c(OC)cc(/C=C/C(=O)N2CCN(c3ccc(C)c(C)c3)CC2)cc1OC	.	.	.	.	-19.0%
COc1ccc(C2Nc3ccccc3C(=O)N2c2ccc(Cl)cc2)cc1COc1ccc(NC(C)=O)cc1 (centres undefined)	37.2%	37.5%	-10.4%	.	-20.2%
CNC(=O)c1nnsc1S(=O)(=O)c1ccc(Cl)cc1	2.7%	0.282µM*	?	6.1%	10µM*
O=c1c(C(c2ccc(Br)cc2)c2c(O)nc3n(c2=O)CCS3)c(O)nc2n1CCS2	3.8%	1.58µM*	-4.7%	19.8%	?
NCCCN(Cc1ccccc1)c1ccc(Br)cn1	10.4%	5.1%	.	.	3.2%
CCN(CC)c1ccc(/C=C/c2ccncc2)cc1	-26.9%	?	?	.	.
COc1cccc(N2CC(NC(=O)CCCc3ccccc3)CC2=O)c1 (centres undefined)	-7.0%[57.1 µM]	2.1%[57.1 µM]	10.3%	-0.1%	14.0%
Cc1cccc(NC(=S)NC(=O)/C=C/c2ccco2)c1	4.3%	22.4µM*	?	-19.1%	?
O=C(Nc1ccc2nc(-c3ccco3)c(-c3ccco3)nc2c1)N1CCN(c2ccccn2)CC1	-11.7%	1.41µM*	3.0%	-9.2%	89.1µM*
CC(=O)Nc1ccc(S(=O)(=O)CCC(=O)O)cc1	-4.4%	-14.5%	-1.1%	2.2%	13.3%
CC(C)(C)n1ncc2c(=O)n(Cc3ccc(OC(F)(F)F)cc3)cnc21	-10.3%	0.2%	-0.6%	.	.
CN(C)CCn1c2c(c(SCC(=O)Nc3ccc(F)cc3F)nc1=O)CCC2	-0.7%[57.1 µM]	8.3%[57.1 µM]	-2.6%	1.6%	-4.4%
O=C(NCCCCc1ccccc1)c1cccc(NC(=O)C2CC2)c1	-14.0%	5.3%	3.0%	8.5%	79.4µM*
Cc1cc(NS(=O)(=O)c2ccc(NC(NC(=O)C(C(F)(F)F)C(F)(F)F)(C(F)(F)F)C(F)(F)F)cc2)no1	3.9%[57.1 µM]	10µM*	0.0%	-9.9%	?
CSc1nnc(Cn2c(=O)sc3ccccc32)n1-c1ccccc1C	5.0%[57.1 µM]	13.6%[57.1 µM]	0.5%	0.3%	50.1µM*
O=c1c(C(c2ccc(O)cc2)c2c(O)nc3n(c2=O)CCCS3)c(O)nc2n1CCCS2	12.0%	3.55µM*	-0.7%	-0.9%	50.1µM*
COc1cc(/C=C2\SC(=Nc3cccnc3)NC2=O)cc(OC)c1OC	-0.6%[57.1 µM]	14.0%[57.1 µM]	?	25.1µM*	-8.5%
Cc1ccc2nc(/C=C/c3ccc(N(C)C)cc3)ccc2c1	-1.9%	15.5%	?	.	.
CCOc1c2c(c(-c3ccc4c(c3)OCO4)c3cc(OC)c(OC)cc13)C(=O)OC2	16.8%	5.3%	3.7%	.	-12.2%
C#CCOCCOCCOCCNc1nc(N2CCN(C(=O)[C@H](CCCCN)n3cc(CCCC)nn3)CC2)nc(N2CCN(C(=O)[C@H](Cc3ccc(O)cc3)n3cc(CCO)nn3)CC2)n1	9.8%[57.1 µM]	14.1µM*	1.1%	-1.6%	-7.1%
COc1ccc(CC(=O)NCC(c2cccs2)S(=O)(=O)c2ccc(Cl)cc2)cc1 (centres undefined)	-2.0%[57.1 µM]	-18.6%[57.1 µM]	3.7%	0.5%	-2.3%
